Experimental data: PMC10812921, “Transcriptional Coactivator BOB1 (OBF1, OCA-B) Modulates the Specificity of DNA Recognition by the POU-Domain Factors OCT1 and OCT2 in a Monomeric Configuration”

Assays:
[1] = target: POU1 (OCT1 POU domain) (human, UniProt P14859 260-458); test: EMSA-SELEX-seq; no BOB1; 20 mM Tris-HCl pH 7.6, 140 mM NaCl, 10% glycerol, 0.5 mM EDTA, 0.05% Triton X-100, 0.1 mg/mL BSA, 0.1 mg/mL poly(dI-dC), 5 mM DTT, room temperature, 20 min; high values mean tight binding; settings: protein: recombinant; dsDNA, one strand shown
Sequence of POU1 (OCT1 POU domain) (P14859 260-458): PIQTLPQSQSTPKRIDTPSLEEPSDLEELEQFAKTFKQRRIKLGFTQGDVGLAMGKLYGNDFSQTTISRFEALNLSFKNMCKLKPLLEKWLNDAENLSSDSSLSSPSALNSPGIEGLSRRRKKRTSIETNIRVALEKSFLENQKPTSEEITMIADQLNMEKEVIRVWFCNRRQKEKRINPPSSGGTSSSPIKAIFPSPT
Procedure, shortened: (§1)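 Binding preference is reported as the percentage of sequenced 8-mers that match a motif pattern. Tagged POU-domain proteins were made in E. coli BL21, purified under denaturing conditions and renatured. A 30 ng portion was combined with 300 ng of a PCR-amplified double-stranded random 35-nt library, with or without 28 ng coactivator protein, in 20 μL Tris–HCl pH 7.6 binding buffer for 20 min at RT. Complex bands were excised from native 6% PAGE, eluted and PCR-amplified over four rounds before Illumina sequencing.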

[2] = target: T1, POU2 (OCT2 POU domain) (human, UniProt P09086 175-386); test: as above; settings: protein: recombinant; dsDNA, one strand shown
T1 sequence: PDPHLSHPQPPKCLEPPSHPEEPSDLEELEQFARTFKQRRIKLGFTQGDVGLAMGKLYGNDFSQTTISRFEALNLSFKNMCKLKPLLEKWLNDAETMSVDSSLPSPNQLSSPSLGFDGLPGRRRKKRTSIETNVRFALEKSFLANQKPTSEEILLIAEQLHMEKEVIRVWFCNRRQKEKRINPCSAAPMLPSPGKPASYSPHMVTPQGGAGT
Procedure, shortened: as §1

[3] = target: POU1 (OCT1 POU domain);BOB1 (OBF1, OCA-B) (human;human, UniProt P14859;Q16633 260-458;1-256, |); test: EMSA-SELEX-seq; with BOB1 (ternary complex band); 20 mM Tris-HCl pH 7.6, 140 mM NaCl, 10% glycerol, 0.5 mM EDTA, 0.05% Triton X-100, 0.1 mg/mL BSA, 0.1 mg/mL poly(dI-dC), 5 mM DTT, room temperature, 20 min; high values mean tight binding; settings: protein: recombinant;recombinant; copies: 1;1; dsDNA, one strand shown
Procedure, shortened: as §1

[4] = target: T2, POU2 (OCT2 POU domain);BOB1 (OBF1, OCA-B) (human;human, UniProt P09086;Q16633 175-386;1-256, |); test: as above; settings: protein: recombinant;recombinant; copies: 1;1; dsDNA, one strand shown
T2 sequence 1: T1 sequence
T2 sequence 2: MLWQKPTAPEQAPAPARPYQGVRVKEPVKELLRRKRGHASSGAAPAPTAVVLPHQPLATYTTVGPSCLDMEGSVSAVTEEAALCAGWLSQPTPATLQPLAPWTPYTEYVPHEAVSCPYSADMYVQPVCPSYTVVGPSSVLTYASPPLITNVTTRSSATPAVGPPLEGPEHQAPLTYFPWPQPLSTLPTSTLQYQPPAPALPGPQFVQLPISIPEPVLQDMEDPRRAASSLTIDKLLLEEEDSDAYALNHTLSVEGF
Procedure, shortened: as §1

Row | Sequence | binding signal [1] | binding signal [2] | binding signal [3] | binding signal [4]
1 | AAAAAAAG | 0.0923 % of ANNNNAAN 8-mers | 0.0938 % of ANNNNAAN 8-mers | 0.111 % of ANNNNAAN 8-mers | 0.0842 % of ANNNNAAN 8-mers
2 | ACGACAAG | 0.0175 % of ANNNNAAN 8-mers | 0.023 % of ANNNNAAN 8-mers | 0.0215 % of ANNNNAAN 8-mers | 0.0231 % of ANNNNAAN 8-mers
3 | AAACGAAT | 0.0767 % of ANNNNAAN 8-mers | 0.0783 % of ANNNNAAN 8-mers | 0.0675 % of ANNNNAAN 8-mers | 0.0792 % of ANNNNAAN 8-mers
4 | ACTCCAAC | 0.0126 % of ANNNNAAN 8-mers | – | 0.0113 % of ANNNNAAN 8-mers | 0.0198 % of ANNNNAAN 8-mers
5 | AACCTAAA | 0.0206 % of ANNNNAAN 8-mers | 0.0391 % of ANNNNAAN 8-mers | 0.0242 % of ANNNNAAN 8-mers | 0.0264 % of ANNNNAAN 8-mers
6 | ACTGTAAT | 0.0572 % of ANNNNAAN 8-mers | 0.0788 % of ANNNNAAN 8-mers | 0.0464 % of ANNNNAAN 8-mers | 0.0504 % of ANNNNAAN 8-mers
7 | AGTAGAAT | 0.0717 % of ANNNNAAN 8-mers | 0.0892 % of ANNNNAAN 8-mers | 0.0578 % of ANNNNAAN 8-mers | 0.0826 % of ANNNNAAN 8-mers
8 | AGCGAAAG | 0.0248 % of ANNNNAAN 8-mers | 0.0242 % of ANNNNAAN 8-mers | 0.0332 % of ANNNNAAN 8-mers | 0.0239 % of ANNNNAAN 8-mers
9 | AGGAAAAC | 0.0591 % of ANNNNAAN 8-mers | 0.0552 % of ANNNNAAN 8-mers | 0.0839 % of ANNNNAAN 8-mers | 0.0636 % of ANNNNAAN 8-mers
10 | ATGAGAAC | 0.0404 % of ANNNNAAN 8-mers | 0.0552 % of ANNNNAAN 8-mers | 0.03 % of ANNNNAAN 8-mers | 0.0388 % of ANNNNAAN 8-mers
11 | ATTTAAAA | 0.303 % of ANNNNAAN 8-mers | 0.299 % of ANNNNAAN 8-mers | 0.178 % of ANNNNAAN 8-mers | 0.137 % of ANNNNAAN 8-mers
12 | AGTCAAAG | 0.116 % of ANNNNAAN 8-mers | 0.0748 % of ANNNNAAN 8-mers | 0.187 % of ANNNNAAN 8-mers | 0.0966 % of ANNNNAAN 8-mers
13 | AACGGAAA | 0.0561 % of ANNNNAAN 8-mers | 0.0552 % of ANNNNAAN 8-mers | 0.0741 % of ANNNNAAN 8-mers | 0.0561 % of ANNNNAAN 8-mers
14 | ATGTGAAG | 0.0484 % of ANNNNAAN 8-mers | 0.0627 % of ANNNNAAN 8-mers | 0.046 % of ANNNNAAN 8-mers | 0.0429 % of ANNNNAAN 8-mers
15 | AGCGCAAT | 0.0278 % of ANNNNAAN 8-mers | 0.0368 % of ANNNNAAN 8-mers | 0.0258 % of ANNNNAAN 8-mers | 0.0297 % of ANNNNAAN 8-mers
